Screen size: about 4,500 compounds; about 200 (4.4%) were called active. The full list was thinned out, with actives kept by preference. Unmarked numbers belong to inactive results.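 How the source made its calls: active means cell survival measured by absorbance rises more than 2.5-fold over infected cells without compound; inactive means the rest.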

Consider 71 compounds from PubChem BioAssay AID1259312 (Keith Lab, Institute of Cancer Science, University of …, 2017).

This test is described as follows: survival after telomere uncapping, modulators, primary screen, cell-based (AID 1259312).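 Further: virus expresses mutant telomerase RNA that uncaps telomeres and kills cells; compound added 2 days after infection so exposure lasts 3 days.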 The settings on record: HCT116 + Ad-hTR-mut, MTT, 5 d; at 10 µM, stronger effect = higher value.
Regarding `O=C1CC(c2ccccc2)CC2=C1C(c1ccc(-c3ccccc3)cc1)Nc1ccccc1N2` (stereo unspecified), the fold change was 1.1.
With `CC1=C(C(=O)OCC2CCCO2)C(c2ccc(C)o2)C2=C(CC(C)(C)CC2=O)N1` (stereo unspecified) the figure was 2.87 (active); with `CC12C=CC(=O)C=C1CCC1C3CC(O)C(O)(C(=O)CO)C3(C)CC(O)C12F` (stereo unspecified), 1.13.
Turning to `COc1cc2c(cc1OC)CC1(C2)c2ccccc2CN1C`, the fold change is -1.34.
With `C=CCOC1OC(COC(C)=O)C(OC(C)=O)C(OC(C)=O)C1OC(C)=O` (stereo unspecified) the figure was 3.1 (active); with `CC12CCC(=O)C=C1CCC1C2CCC2(C)C1CC[C@@]21OCOC12COCO2` (stereo partly specified), 3.17 (active).
Regarding `O=S(=O)(NCc1cccnc1)c1cc(Cl)ccc1Cl`, the fold change was 3.37 (active).
As for `CCOC(=O)C(C(C)=O)C(C(C)=O)C(=O)OCC` (stereo unspecified), the fold change is 1.67.
On to `N#CC1=C(N)OC2=C(C(=O)CCC2)C12C(=O)Nc1ccccc12` (stereo unspecified), for which the fold change was 2.26.
The result for `CC(C)(C)[Si](C)(C)N1C(=O)C[C@H]1C(=O)O` reads 1.19.
With `O=C(CCn1cnnn1)Nc1nc2cc(OC(F)(F)F)ccc2s1` the figure was 1.2; with `O=C(O)c1cc2cc3c4c(c2oc1=O)CCCN4CCC3`, 1.07; with `CCCCOc1ccc(C2C(C#N)=C(N)Nc3oc(OC)nc32)cc1CCC` (stereo unspecified), -1.87.
As for `O=C(Nc1nc2c(s1)CCCC2)C1CC(=O)N(c2ccc(F)cc2)C1` (stereo unspecified), the fold change is -2.42.
With `O=[N+]([O-])c1cc(Br)cc(C=Nc2ccc(I)cc2)c1O` the entry was “inactive”.
For `CCOC(=O)c1cnn2cc(-c3[nH]ncc3[N+](=O)[O-])cnc12`, the fold change is -1.64.
With `COC(=O)Cn1cnc([N+](=O)[O-])n1` the figure was -1.14; with `CS(=O)(=O)Nc1ccc2c3c(cccc13)CC2`, 2.67 (active).
The result for `O=c1cc(-c2cccc(O)c2)oc2cc(O)ccc12` reads -1.53; that for `Cc1[nH]nc2c1C(c1ccncc1)C(C#N)=C(N)O2` (stereo unspecified), 2.49.
With `N#Cc1sc2nc3c(cc2c1N)CCCC3` the figure was 1.19; with `C#CCN1C(=O)S/C(=C\c2ccc(N3CCCC3)cc2)C1=O`, -1.24; with `NNC(=O)COc1ccc2c(c1Br)CCCC2`, 2.77 (active).
In the case of `NCC1NCCc2ccccc21` (stereo unspecified), the fold change was -1.4.
The result for `Cn1c(-c2ccc(Cl)cc2Cl)n[nH]c1=S` reads 2.57 (active).
On to `COc1ccc(S(=O)(=O)N(CCO)C2CCCCC2)cc1`, for which the fold change is 1.31.
The result for `O=c1c2ccc(Cl)c3c(Cl)ccc(c32)c2nc3ccccc3n12` reads -2.06; that for `O=[N+]([O-])c1ccc(Cl)c(N2CCCC2)c1`, 2.03; that for `O=S(=O)(c1ccc2ccccc2c1)N1CCc2ccccc21`, 1.
With `O=S(=O)(c1ccccc1)N1CCN(Cc2ccc3c(c2)OCO3)CC1` the figure was -4.81; with `Nc1ncnc2c1ncn2[C@H]1C[C@H](O)[C@@H](COP(=O)(O)O)O1`, -1.8.
With `O=S(=O)(Nc1cccc(F)c1)c1ccc(F)cc1` the figure was -1.33; with `Cc1[nH]nc2c1C1(C(=O)Nc3cc(Br)ccc31)C(C#N)=C(N)O2` (stereo unspecified), 3.96 (active); with `O=C(CC(C(=O)O)n1ccnc1)c1ccc(C2CCCCC2)cc1` (stereo unspecified), 2.74 (active).
On to `S=c1n(CN2CCOCC2)nnn1-c1ccccc1`, for which the fold change was 4.24 (active).
The result for `COC(=O)C1=C(C)NC(=S)NC1c1cccs1` (stereo unspecified) reads 1.16; that for `O=C1C=CC(=O)N1c1ccc(Cl)c(Cl)c1`, -1.48.
The result for `Brc1ccc2nc(SCCOc3ccccc3)[nH]c2c1` reads -1.46; that for `COC(=O)Cn1c(=O)c2ccccc2n(CC(=O)OC)c1=O`, -1.31.
Consider `OCC1OC(OC2OC(CO)C(O)C(O)C2O)C(O)C(O)C1O` (stereo unspecified), for which the fold change is -1.63.
With `[O-][n+]1onc(C(c2ccccc2)c2ccccc2)c1C(c1ccccc1)c1ccccc1` the figure was -1.76.
With `CCCCCCC1(C)OCO/C1=C\C[N+](C)(C)C` (stereo unspecified) the figure was -1.62; with `N=C(N)SCc1ccc(Cl)cc1`, 2.73 (active).
As to `Oc1c(Cl)cc(Cl)cc1C=Nc1ccc(Cl)cc1Cl`, the fold change entry is “inactive”.
The result for `O=C(NCCN1CCOCC1)C(=O)NCCN1CCOCC1` reads 1.02.
Turning to `COc1cc(N=Cc2cc(Cl)cc(Cl)c2O)c(OC)cc1Cl`, the fold change entry was “inactive”.
With `CC(=O)N1CCCc2cc(S(=O)(=O)NC(C)(C)C)ccc21` the figure was -1.21.
The result for `Cc1cccc(N2CCC(N=CN3CCOCC3)=N2)c1` reads 2.57 (active); that for `Cc1ccc2c(c1)c1c3n2CCN(c2nc(-c4ccc(Cl)cc4)cs2)C3CCC1` (stereo unspecified), 1.42.
Regarding `O=S1(=O)CCC(SCc2nnc(-c3ccccc3)o2)C1` (stereo unspecified), the fold change is -1.78.
For `O=S(=O)(Nc1cc(Cl)c(Cl)cc1Cl)c1ccc(Cl)cc1`, the fold change is 3.01 (active).
The result for `Cn1c(=S)n(CCSc2nc3ccccc3n2C2CCCCC2)c2ccccc21` reads -2.22; that for `O=C(Nc1ccc(Cl)cc1)Nc1ccc(Cl)cc1Cl`, -2.79; that for `NC(=O)CSc1nnc(SCC(N)=O)s1`, -3.2.
The result for `CC1SC2(C(=O)Nc3ccccc32)N(c2cccc(Br)c2)C1=O` (stereo unspecified) reads -4.19; that for `O=C(NCCOC1=NS(=O)(=O)c2ccccc21)C(=O)Nc1ccccc1`, 1.05.
`O=S(=O)(NCCCl)c1ccccc1`: the fold change was -1.04.
The result for `Nc1c(Cl)cc(-c2nc3ccccc3o2)cc1Cl` reads 1.24.
With `OC1CCC2Cc3ccccc3N=C12` (stereo unspecified) the figure was -1.24.
The result for `O=C1c2ccc([N+](=O)[O-])cc2C(=O)N1CNc1ccc2c(c1)oc1ccccc12` reads 2.96 (active); that for `O=C1N=C(N2CCCC2)S/C1=C\c1ccc(Cl)cc1`, -1.52; that for `CC(=O)Nc1ccc2nc(SCC(=O)Nc3nccs3)sc2c1`, -1.04.
Regarding `NC(=O)c1c(NC(=O)CN2CCOCC2)sc2c1CCCC2`, the fold change is -1.32.
With `COc1ccc(C(O)c2nccn2C)cc1OC` (stereo unspecified), the fold change was -1.55.
With `CCCN1CC2=C(OC(N)=C(C#N)C2c2ccc(SC)cc2)/C(=C/c2ccc(SC)cc2)C1` (stereo unspecified) the figure was 5.06 (active).
With `O=[N+]([O-])c1cc(Cl)ccc1N1CCOCC1` the figure was -1.07.
With `Cc1cc(C)c(CCl)c(C)c1/C=N/O` the figure was 1.02; with `COc1ccc(OC)c(NS(=O)(=O)c2cc(Cl)ccc2Cl)c1`, 1.1.
Regarding `CC12CC3CC(C)(C1)CC(CC(=O)N1CCN(S(C)(=O)=O)CC1)(C3)C2`, the fold change was 1.25.
Consider `CC(=O)[C@H]1CC[C@H]2[C@@H]3CCC4=CC(=O)CC[C@]4(C)[C@H]3CC[C@]12C`, for which the fold change was 1.4.
The result for `O=C(Cc1cccs1)NC1CCCC1` reads -3.03.
